Records with an inconclusive call do not appear. Values without a mark were called inactive. The source made the active and inactive calls. The call rests on the fitted dose curve; in most records, active means well fitted activation curve with a large enough effect in the signal ratio in the repeat runs (not every such curve was filed as active); inconclusive means weak or mixed curves; inactive means flat fitted curve, though single readings scatter; the % refers to the signal ratio.
On the % scale 0 is the no-effect control and ±100 the full control effect.

A short description of this test: qHTS assay to identify small molecule agonists of the hypoxia (HIF-1) signaling pathway (AID 1224846). The conditions noted are these: HRE-bla ME-180 cells, beta-lactamase ratio, 17 h; series mostly up to 76.8 µM. An excerpt:
U.S. Tox21 Program National Center for Advancing Translational Sciences [NCATS] NIH Chemical Genomics Center [NCGC] U.S. Environmental Protection Agency [EPA] National Institutes of Environmental Health Sciences [NIEHS] National Toxicology Program [NTP] U.S. Food and Drug Administration [FDA] Tox21 Assay Overview: Hypoxia-inducible factor-1 (HIF-1) is the major hypoxia-regulated transcription factor that controls cellular responses to low oxygen concentration. HIF-1 is composed of two subunits: hypoxia responsive HIF-1-alpha and constitutively expressed HIF-1-beta, which is also known as aryl hydrocarbon receptor nuclear translocator. During hypoxic conditions, HIF-1-alpha heterodimerizes with HIF-1-beta and translocates into the nucleus where the HIF-1 complex binds to the hypoxia-response element (HRE) and activates expression of target genes such as VEGF (vascular endothelial growth factor). The HIF-1 pathway is essential to normal growth and development, and is involved in the pathophysiology of cancer, inflammation, and ischemia. Using a beta-lactamase reporter-gene under control of the hypoxia response element, a cell-based assay [CellSensor(TM) HRE-bla ME-180 from Life Technologies, Carlsbad, CA] was used to measure hypoxia-induced signaling. Tox21 10K library compounds were measured for their ability to induce the reporter gene activity.
Tox21 Assay Protocol Summary: HRE-bla ME-180 cells were dispensed at 2,000 cells per well in 6 uL of assay medium containing 0.5% dialyzed FBS into black wall/clear-bottom 1536-well plates using a Multidrop Combi (Thermo Scientific, Waltham, MA) dispenser. After the assay plates were incubated at 37C and 5% CO2 for 5 hrs, 23 nL of compounds dissolved in DMSO, positive controls or DMSO only was transferred to each well of the assay plate using a Pintool station (Kalypsys, San Diego, CA). The assay plates were incubated at 37C and 5% CO2 for 17 hrs. One uL of LiveBLAzerTM B/G FRET substrate (CCF4-AM) (Life Technologies) was added to each well using a Flying Reagent Dispenser (Aurora Discovery, San Diego, CA).
A general note: Quantitative high-throughput screening tests each substance at several concentrations.
With `Cc1ccccc1C(=O)N1CC/C(=N\OS(=O)(=O)O)c2ccc(Cl)cc21`, the result was inactive.

Regarding `NC(Cc1c[nH]c2ccccc12)C(=O)O` (stereo not given), the outcome was inactive.

With `CCCCCCCCCCCCOC(C)=O`, the result was inactive.

As for `CCN(CCO)c1cccc(C)c1`, the outcome was inactive.

With `Cc1oc(=O)oc1CN1CCN(c2cc3c(cc2F)c(=O)c(C(=O)O)c2n3C(C)S2)CC1` (stereo not given), the outcome was inactive.

Turning to `CC(C)(c1ccc(Oc2ccc3c(c2)C(=O)OC3=O)cc1)c1ccc(Oc2ccc3c(c2)C(=O)OC3=O)cc1`, the result was inactive.

For `CCOC(=O)C(=O)c1csc(NC=O)n1`, the result was inactive.

On to `CCOC(=O)CCc1ccccc1`, for which the outcome was inactive.

Take `CCCC(C)CC` (stereo not given): the result was inactive.

On to `OCCCCCCCl`, for which the outcome was inactive.

As to `CC(C)CCC(=O)CCC(C)C`, the outcome was inactive.

In the case of `Nc1nc(=O)n([C@@H]2O[C@H](CO)[C@@H](O)[C@@H]2F)cc1I`, the outcome was inactive.

On to `CC(C)c1ccccc1O`, for which the outcome was inactive.

Take `CCC(=O)c1ccc(O)cc1`: the result was inactive.

On to `Cc1ncc([N+](=O)[O-])n1CC(O)CCl` (stereo not given), for which the outcome was inactive.

Consider `C=C(C)C(=O)OC`, for which the outcome was inactive.

`Nc1ccnc(=O)[nH]1`: the result was inactive.

Consider `CC(CC(=O)O)CC(C)(C)C` (stereo not given), for which the result was inactive.

On to `CC1(N)CCC(C(C)(C)N)CC1` (stereo not given), for which the outcome was inactive.

Turning to `C=CCCCCCCCCCCC`, the activation was -0.397% [at 7.01 µM].

For the molecule `COC(/C=C(\C)CCC=C(C)C)OC`, the outcome was inactive.

Turning to `COc1cc2c3cc1Oc1cc(ccc1O)C[C@@H]1c4c(cc(OC)c(O)c4Oc4ccc(cc4)C[C@@H]3N(C)CC2)CC[N+]1(C)C`, the result was inactive.

Turning to `CO[Si](CCCCl)(OC)OC`, the outcome was inactive.

`CN(C)CCCNCCC#N`: the result was inactive.

On to `Cc1cc(C)cc([N+](=O)[O-])c1`, for which the result was inactive.

For the molecule `CCCCC/C=C/CC(=O)OC`, the outcome was inactive.

Take `CC(=O)OC(C(=O)c1ccccc1)c1ccccc1` (stereo not given): the result was inactive.

`CC(C)COC(=O)COc1ccc(Cl)cc1Cl`: the result was inactive.

With `NC(=O)C1(N2CCCCC2)CCN(CCCC(=O)c2ccc(F)cc2)CC1`, the result was inactive.

For the molecule `C[N+](C)(C)CC(O)CCl` (stereo not given), the outcome was inactive.

As for `C=C[C@@H](C)CCC=C(C)C`, the result was inactive.

With `O=C(O)C(=O)Nc1cccc(-c2nn[nH]n2)c1`, the result was inactive.

In the case of `CC(Cl)COP(=O)(OCC(C)Cl)OCC(C)Cl` (stereo not given), the outcome was inactive.

Turning to `CCCCCC(=O)OCC`, the outcome was inactive.

Consider `Cc1ccccc1C`, for which the result was inactive.

`O=C1c2ccccc2-c2ccccc21`: the result was inactive.

Consider `CCCCCCCCCOCC1CO1` (stereo not given), for which the result was inactive.

As to `CCCCC(CC)C(=O)OC(C)C` (stereo not given), the result was inactive.

As for `CC(=O)N1CCN(c2ccc(O)cc2)CC1`, the result was inactive.

Turning to `O=C1CC[C@H](C(=O)N2CCCCC2)N1`, the outcome was inactive.

For the origin of these results see PubChem BioAssay (Tox21).
